SMILES strings stand for the structures. Structures can show the parent of a compound that is named as a salt.

In the test the test system is Danio rerio larvae (5 dpf). As to the kind of experiment: optomotor response to red moving lines, difference vs DMSO (percentage points (treated minus DMSO)); higher = more of the behaviour than the DMSO vehicle control. Conditions: 10 µM; exposure time: 3 h pre-incubation + 3 h imaging. As to the method: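 5-dpf wild-type zebrafish larvae were imaged in 96-well plates. They were treated with 190 Tocris FDA-approved drugs at 10 µM (1 µl/ml DMSO) for 3 h before and 3 h during imaging at 28.5 °C, 48 larvae per drug. Automated image analysis gave % time moving and optomotor responses. Values are drug group mean minus DMSO vehicle mean (n=844), in percentage points, for 10 behaviours.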
Consider `COc1ccc(C(CN(C)C)C2(O)CCCCC2)cc1` (stereo unspecified) [Venlafaxine hydrochloride], for which the “optomotor response to red moving lines” value was found to be 18.8.

`CN1C[C@H](C(=O)N[C@]2(C)O[C@@]3(O)[C@@H]4CCCN4C(=O)[C@H](Cc4ccccc4)N3C2=O)C[C@@H]2c3cccc4[nH]cc(c34)C[C@H]21` [Dihydroergotamine mesylate]: the “optomotor response to red moving lines” value stood at 11.5. With `CC(C)C[C@H]1C(=O)N2CCC[C@H]2[C@]2(O)O[C@](NC(=O)[C@@H]3C=C4c5cccc6[nH]c(Br)c(c56)C[C@H]4N(C)C3)(C(C)C)C(=O)N12` [Bromocriptine mesylate], the “optomotor response to red moving lines” value was -29.

Take `CC[C@@H](C(N)=O)N1CCCC1=O` [Levetiracetam]: the “optomotor response to red moving lines” value worked out at 0.251. Turning to `C=CCN1C[C@H](C(=O)N(CCCN(C)C)C(=O)NCC)C[C@@H]2c3cccc4[nH]cc(c34)C[C@H]21` [Cabergoline], the “optomotor response to red moving lines” value was -3.05. With `CCN(C)C(=O)Oc1cccc([C@H](C)N(C)C)c1` [Rivastigmine tartrate], the “optomotor response to red moving lines” value is -8.95. On to `C=C1C[C@@H]2[C@H](CC[C@]3(C)C(=O)CC[C@@H]23)[C@@]2(C)C=CC(=O)C=C12` [Exemestane], for which the “optomotor response to red moving lines” value worked out at 6.78. Regarding `O=c1[nH]c2ccccc2n1C1CCN(CCCC(c2ccc(F)cc2)c2ccc(F)cc2)CC1` [Pimozide], the “optomotor response to red moving lines” value was -0.227.

On to `COc1cc2c(cc1OC)C1CC(=O)C(CC(C)C)CN1CC2` (stereo unspecified) [Tetrabenazine], for which the “optomotor response to red moving lines” value was -1.77.

Regarding `CC(O)(CS(=O)(=O)c1ccc(F)cc1)C(=O)Nc1ccc(C#N)c(C(F)(F)F)c1` (stereo unspecified) [Bicalutamide], the “optomotor response to red moving lines” value is -10.4. On to `N[C@@H]1C[C@H]1c1ccccc1` [Tranylcypromine hydrochloride], for which the “optomotor response to red moving lines” value amounted to 12.9.

The values are drawn from the supplement of paper PMC9023506.
